Data: PubChem BioAssay AID1259415 (National Center for Advancing Translational Sciences (NCATS), 2018)
The whole screen tested about 410,000 compounds, of which about 18,000 (4.4%) were called active. Roughly 7% stayed inconclusive and do not appear here. The sample as a whole holds a higher share of actives than the screen did. Unmarked numbers belong to inactive results. No stated cut-off is given here; in the data, active means activity change below about -60%; inconclusive means no clear call, values can overlap the other calls; inactive means above about -39%.

experiment: qHTS Assay for inhibitors of the human cytomegalovirus (HCMV); conditions: HFF cells, HCMV-luciferase reporter, 72 h; at 57.5 µM; stronger effect = lower value
Procedure, shortened: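 HFF cells seeded 16 h at 37C, treated with compounds, infected with luciferase-reporter HCMV at MOI 1 PFU/cell; luciferase read at 72 h post infection, normalized to buffer-only and Salinomycin controls.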
On the % scale 0 is the no-effect control and ±100 the full control effect.

SMILES	activity change, negative = inhibition
CC(C)(c1ccccc1)c1ccc(OCCN)cc1	-107% (active)
CCOC(=O)[C@]12CCCC=C1N(CCC1=CCCCC1)C(=O)[C@H](CC(=O)NCCCCc1ccccc1)C2	-18.4%
COc1ccc(NC(C)=O)cc1NC(=O)CN1CCN(c2ccc(F)cc2)CC1	-5.69%
Cc1ccc(C(=O)NC(=S)Nc2ccc(N3CCOCC3)cc2)cc1	-103% (active)
CCOC(=O)c1ccc(NC(=O)Cn2cc(S(=O)(=O)Cc3ccccc3F)c3ccccc32)cc1	0%
Cc1ccc(CNS(=O)(=O)c2ccc(-c3cc(C(F)(F)F)on3)s2)cc1	87.2%
CCOC(=O)c1ccc(COC(=O)c2cc(=O)[nH]c3ccccc23)o1	-5.78%
O=C(NCC(c1ccc(Cl)cc1)N1CCOCC1)c1ccccc1F (configuration not stated)	1.34%
CCOC(=O)c1cnc2c(C)cc(Cl)cc2c1NCCc1ccc(OC)c(OC)c1	-5.49%
Cc1cc2c(cc3c(SCc4cccc(Cl)c4)nnc(C)n32)o1	4.43%
COc1ccc(CCN2CC(C(=O)OCC(=O)NCc3ccccc3Cl)CC2=O)cc1OC (configuration not stated)	16.6%
Cc1nn(CC(=O)Nc2ccc(C#N)cc2)c(C)c1[N+](=O)[O-]	-33.6%
C=CCNC(=S)NNc1ncnc2sc3c(c12)CC(C)(C)OC3	-105% (active)
CCOCCc1nn2c(=O)cc(COC(=O)CNC(=O)c3ccc(C(C)(C)C)cc3)nc2s1	-3.83%
CCOc1ccccc1N(C)C(=O)c1cc2c(s1)-c1ccccc1OC2	2.75%
Cc1ccc(NC(=O)CC2C(=O)N(Cc3ccccc3)C(=S)N2NC(=O)c2cccc(F)c2)c(C)c1 (configuration not stated)	-70.8% (active)
Cc1ccc(-c2nnn(CC(=O)N(Cc3ccco3)C(C(=O)NC(C)(C)C)c3ccncc3)n2)o1 (configuration not stated)	9.51%
COCCCn1c(C(=O)NC2CCCCC2)cc2c(=O)n3cccc(C)c3nc21	1.95%
Nc1ccc(-c2sc(N)nc2-c2ccccc2)cc1	-103% (active)
Cc1cc(C(=O)OCC(=O)Nc2c(F)cccc2F)c(C)n1C1CC1	-2.16%
COc1ccc(N2CCN(C(=S)Nc3ccc(S(N)(=O)=O)cc3)CC2)cc1	9.64%
O=C(CSc1nnc(CNC(=O)c2ccc(F)cc2)o1)Nc1ccc2c(c1)OCO2	-6.33%

SMILES	activity change, negative = inhibition
Cc1cccc(OCCSc2nc3ccc(NC(=O)COc4ccccc4C)cc3s2)c1	-12.2%
CSc1nc(-c2ccccc2Cl)nc2c1Cc1c(CO)cnc(C)c1O2	9.54%
CCNC(=O)C1CCCN(C(=O)c2cc(F)ccc2C)CC1 (configuration not stated)	-4.35%
Cc1ccccc1NC(=O)Cn1c(=O)n(CCc2ccccc2)c(=O)c2ccccc21	24.5%
O=C(Nc1ccc(N2CCN(C(=O)c3ccccc3)CC2)c(Cl)c1)c1ncn[nH]1	-25.4%
Cc1cccc(C(=O)N2c3nc(-c4ccco4)nn3C3(CCCCC3)[C@@H]3CCCC[C@@H]32)c1	-17.9%
COc1cc(C(=O)NCc2ccncc2)cc(Br)c1OCc1ccccc1	-62.2% (active)
CCNC(=S)Nc1ccc2c(c1)c(=O)n(C)n2Cc1ccc(Cl)cc1	-4.48%
CCc1c(C)nc2c(-c3ccccc3)c(C)nn2c1Nc1ccc(NC(C)=O)cc1	-66.5% (active)
Cc1cc(C)cc(OCC(=O)Nc2nc(-c3ccc(F)cc3)ns2)c1	150%
COc1ccc(C(C)(C)C)cc1NC(=O)CN(C)C1=NS(=O)(=O)c2ccccc21	6.84%
Nc1nc(NCC2CCCO2)nc(Nc2ccccc2F)c1[N+](=O)[O-] (configuration not stated)	-34.2%
CCC(C)(C)c1ccc(Oc2ccc(NC(=O)COC(=O)C3=COCCO3)cc2)cc1	-70.9% (active)
CCOc1ccc(N2C(=O)CSC2=NC#N)cc1	-101% (active)
COC(=O)c1ccc(NC(=O)c2cnn(-c3ccc(Cl)cc3)c2C2CCN(C(=O)OC(C)(C)C)CC2)cc1	0% (active)
COC(=O)c1cc(S(=O)(=O)N2CCN(c3cc(C)ccc3C)CC2)c[nH]1	9.83%
CC1(c2nnc(Cc3ccccc3)o2)CC(c2ccccc2F)=NO1 (configuration not stated)	4.15%
Cc1cc(-c2ccc(S(=O)(=O)N3CCc4ccccc4C3)s2)on1	-77.4% (active)
CCCN(CCC)CCNC(=O)c1ccc2c(c1)NC(=O)C(CS(=O)(=O)Cc1cccc(Br)c1)N2 (configuration not stated)	-22.3%
Cn1cc(C(=O)NCc2ccccc2F)cn1	3.61%
O=C(COc1cccnc1[N+](=O)[O-])Nc1ccc(Cl)cc1F	9.57%
C/C(N)=C(/C#N)C(=O)COC(=O)CNS(=O)(=O)c1ccc(C)cc1	-80.1% (active)

SMILES	activity change, negative = inhibition
COC(=O)C1CCN(C(=O)c2ccc3oc(Cc4ccc(Cl)cc4)nc3c2)CC1	8.67%
CC(=O)N1CCSc2ccc(S(=O)(=O)N3CCC(C)CC3)cc21	-33.3%
COc1ccc(C)cc1NC(=O)C(=O)NCCc1sc(-c2cccc(C)c2)nc1C	-4.02%
C=Cc1ccc(Cn2c(C(=O)OC)cc3sc(C)cc32)cc1	-33.1%
CCS(=O)(=O)N1CCC(N2CCN(c3ccccc3)CC2)CC1	12.5%
Cc1cccc(NC(=O)Cn2cc(S(=O)(=O)Cc3ccccc3Cl)c3ccccc32)c1	0%
O=C(CSc1nnc(-c2ccccc2F)o1)Nc1cccc(C(F)(F)F)c1	98.3%
Cc1ccc(Cl)cc1NC(=O)C(C)n1nnc2sc(-c3ccccc3)cc2c1=O (configuration not stated)	17.8%
COc1ccc(NC(=O)COCc2cc(-c3ccco3)on2)cc1	10.4%
COc1ccc(-c2nonc2NC(=O)c2oc3ccc(F)cc3c2C)cc1OC	-12.8%
CCOC(=O)c1nnn(CC(=O)NC(=O)Nc2ccccc2F)c1C(=O)OCC	11.6%
Cc1nn(C(C)C(=O)Nc2ccc(C(C)C)cc2)c(=O)c2c1sc1ccccc12 (configuration not stated)	-9.99%
CCOc1ccc(CCN2C(=O)C(=O)N([C@@H](Cc3ccc(O)cc3)CN3CCC[C@H]3CN3C(=O)C(=O)NC[C@@H]3CC(C)C)C[C@@H]2Cc2ccccc2)cc1	-26.1%
CCOc1ccc(Br)cc1S(=O)(=O)Nc1cccc(S(=O)(=O)N(CC)CC)c1	14.1%
COc1cccc(NC(=O)CN2C(=O)c3ccccc3Sc3ncccc32)c1	35.8%
COc1ccc(NC(=O)COC(=O)CNC(=O)C2CCCCC2)cc1	16%
COc1ccccc1OC(=O)c1ccc(C)c(S(=O)(=O)N2CCOCC2)c1	2.56%
CCOc1ccc(C2C3=C(CCCC3=O)N(CC(=O)O)C3=C2C(=O)CCC3)cc1	-23.6%
CCCCOc1ccc(C(=O)NCC(=O)OCC(=O)c2c(N)n(C)c(=O)n(C)c2=O)cc1	-28.8%
CCOc1cc(C(=O)OCC(=O)Nc2cccc(C)c2)ccc1OCC(=O)N1CCOCC1	-3.23%
O=S(=O)(c1cccc2nonc12)N1CCN(c2cccc(Cl)c2)CC1	-25.7%
Cc1ccc(OCC(=O)OCc2cc(=O)n3nc(C4CC4)sc3n2)cc1C	-1.4%

SMILES	activity change, negative = inhibition
NC(=O)C1CCN(C(=O)c2cccc(NC(=O)c3nsc4ccccc34)c2)CC1	40.7%
COc1ccc(OCCn2cc(C(=O)C3CCCCC3)c3ccccc32)cc1	-16.3%
COc1ccccc1OCc1ccc(C(=O)NC(C)c2ccccc2)o1 (configuration not stated)	26.2%
CC(=O)N1c2ccc(S(=O)(=O)N3CCCC(C(=O)Nc4cccc(F)c4)C3)cc2CC1C (configuration not stated)	-31.3%
O=S(=O)([N-]c1nc2ccccc2nc1-[n+]1ccc(Cc2ccccc2)cc1)c1ccc(Br)s1	-110% (active)
CC1CCCC(NC(=O)COC(=O)[C@@H]2CC(O)CN2S(=O)(=O)c2ccc3c(c2)OCCO3)C1C (some centres not stated)	10.5%
CCCOc1ccc(Cc2c(Cl)nc(SC)nc2NC)cc1	-93.9% (active)
CCCn1c(NCc2ccc(N(CC)CC)cc2)nc2ccccc21	-5.55%
CCN(CC)c1cc(NC2CCCCC2)c2c3c(onc13)-c1ccccc1C2=O	-25.5%
CNS(=O)(=O)c1ccc(N2CCCC2=O)c([N+](=O)[O-])c1	-21%
CCOc1ccc(OCc2ccc(C(=O)N(C)c3ccccc3)o2)cc1	41.3%
O=C(Nc1ccc(Br)cc1)c1cc2nc(-c3ccccc3)cc(-c3ccccc3)n2n1	22.2%
Nc1nc(SCC(=O)Nc2ccc(Cl)c([N+](=O)[O-])c2)n[nH]1	-9.65%
COc1cccc(C(=O)N2CCCC(CCC(=O)NCc3ccc(F)c(F)c3)C2)c1 (configuration not stated)	34.9%
COc1cccc(C(=O)NC(=O)Nc2ccc(-c3cc(C(F)(F)F)nn3-c3ccccc3)cc2)c1	-6.79%
COc1ccc(CNc2nc(-c3ccc(Cl)cc3)nn2C(=O)c2ccccc2)cc1	1.03%
O=C(OCCOc1ccccc1Cl)c1cc(S(=O)(=O)N2CCCCC2)ccc1N1CCOCC1	-69.8% (active)
CNc1ccc(-c2nc(-c3ccco3)no2)cc1[N+](=O)[O-]	102%
COc1ccc(NC(=O)Cn2c(=O)cc(C)c3c(C)nn(-c4cccc(Cl)c4C)c32)cc1OC	-103% (active)
Cc1cccc(NC(=O)c2ccc3nc(C(C)C)oc3c2)c1C	-5.74%
Cc1ccc2oc3c(c(=O)c2c1)C(c1ccc([N+](=O)[O-])cc1)N(CCCN1CCOCC1)C3=O (configuration not stated)	40.9%
